# Screen size: about 64,000 compounds; about 220 (0.34%) were called active.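 How the source made its calls: active means inhibition above 50%; inactive means the rest.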 The entries come from a sample that favours actives as a whole.
# Biological target: Heat shock protein HSP 90-alpha (Homo sapiens) (UniProt P07900)
# Test: tumor Hsp90 inhibitors, primary screen, cell lysate, fluorescence polarization, NCI-N417 lysate (AID 429);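 further: 0% = tracer plus lysate wells and 100% = tracer alone without lysate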
# Details: NCI-N417 lysate Hsp90, Cy3B-geldanamycin FP displacement; at 30 µM; hits give high values
row,SMILES,inhibition
1,O=C(Nc1ccccc1-c1nnn(CC(=O)N2CCN(c3ccccc3)CC2)n1)c1cccs1,0.39% (inactive)
2,CSCCC(Nc1nc2ccccc2s1)C(=O)O (centres undefined),2.67% (inactive)
3,COc1cccc(Nc2ncccc2C(=O)O)c1,1.09% (inactive)
4,O=C1[C@@H]2C(Cc3ccc(O)cc3)NC3(C(=O)Nc4ccc(F)cc43)[C@@H]2C(=O)N1c1ccc(F)cc1 (some centres undefined),-5.22% (inactive)
5,CCNc1nc(N)nc(Oc2ccc(OCC)nn2)n1,-5.57% (inactive)
6,CC(=O)c1c(C)c[nH]c1C,3.14% (inactive)
7,Cc1noc(C)c1S(=O)(=O)N(CC(=O)Nc1ccc2c(c1)OCCO2)c1ccc(C(C)C)cc1,-1.54% (inactive)
8,COc1ccc(-c2nnn(Cc3nc(N)nc(N4CCCCC4)n3)n2)cc1,2.3% (inactive)
9,Cc1nn(-c2ccccc2)c(CC(C)(C)C(=O)O)c1C(=O)O,0.74% (inactive)
10,COc1ccc(-c2nc(CS(=O)CC(=O)NCc3cccnc3)c(C)o2)cc1OC (centres undefined),-3.8% (inactive)
11,N#CC1=C(N)Oc2n[nH]c(CSc3ccccc3)c2C12C(=O)Nc1ccccc12 (centres undefined),-11.3% (inactive)
12,Cc1nn(-c2ccccc2)c(C)c1C(=O)OCC(=O)NC(=O)NC1CCCCC1,-2.89% (inactive)
13,CCCCSc1nnc(-c2ccc(NC(=O)CC)cc2)n1C,-0.77% (inactive)
14,O=C(NCCCN1CCN(Cc2ccccc2)CC1)C1CCN(S(=O)(=O)N2CCCC2)CC1,-1.77% (inactive)
15,CCOc1ccc(N(CC(=O)NCc2ccc(OC)cc2)S(=O)(=O)c2c(C)noc2C)cc1,-5.24% (inactive)
16,COc1cc(C(=O)Nc2oc(-c3ccccc3)c(-c3ccccc3)c2C#N)cc(OC)c1OC,1.74% (inactive)
17,CCOC(=O)N1CCN(C(=O)c2nn(-c3ccc(C)cc3)c(=O)c3c2c2ccccc2n3C)CC1,-3.87% (inactive)
18,OC[C@H]1O[C@@H](n2cnc3c(N[C@H]4CC5CCC4C5)ncnc32)[C@H](O)[C@@H]1O (some centres undefined),-1% (inactive)
19,CC(C)C[C@H](NC(=O)[C@H](O)[C@H](N)Cc1ccccc1)C(=O)O,-2.1% (inactive)
20,CCC(=O)Nc1cccc(NC(=O)CSc2nnc(-c3ccc(NS(C)(=O)=O)cc3)n2C)c1,-0.45% (inactive)

row,SMILES,inhibition
1,C=CCNc1ncnc2ccc(Br)cc12,-2.85% (inactive)
2,CCCC(=O)N1CCc2[nH]c3ccccc3c2C1,-3.78% (inactive)
3,CCOC(=O)/C=c1\s/c(=C\c2ccccc2OC)c(=O)n1CC(=O)N1CCOCC1,-5.13% (inactive)
4,CCSc1nc2c(c(=O)[nH]1)C(c1cccnc1)C(C(=O)OC(C)C)=C(C)N2 (centres undefined),-0.2% (inactive)
5,O=c1cc(CSc2ccc(Cl)cc2)nc(N2CCOCC2)[nH]1,-2.37% (inactive)
6,Cc1ccc(F)cc1NC(=O)Cc1nn(C)c(=O)c2ccccc12,-2.07% (inactive)
7,C=CCn1c(N)c(S(=O)(=O)c2cccs2)c2nc3ccccc3nc21,-4.06% (inactive)
8,CCn1cc(C(=O)N2CC=C(c3ccccc3)CC2)c(=O)c2ccc(C)nc21,-3.28% (inactive)
9,Nn1c(SCC(=O)NC(=O)NC2CCCC2)nnc1-c1ccccc1F,-5.58% (inactive)
10,CC1CC2C3CCC4=CC(=O)C=C[C@]4(C)[C@@]3(F)[C@@H](O)C[C@]2(C)[C@@]1(O)C(=O)CO (some centres undefined),0.93% (inactive)
11,O=C(O)CCC(=O)Nc1ccc(N2CCOCC2)cc1,8.24% (inactive)
12,CC(=O)c1ccc(-n2nnnc2SCC(=O)N2CCN(C(=O)c3ccco3)CC2)cc1,-0.68% (inactive)
13,COc1nc(Oc2ccc(=O)n(C)n2)nc(N(C)C)n1,-0.95% (inactive)
14,O=c1nc2s/c(=C\c3ccco3)c(=O)n2nc1Cc1ccccc1,-6.3% (inactive)
15,CCc1ccc(N(CC)c2ncnc3nc[nH]c23)cc1,-2.13% (inactive)
16,Cc1coc2c(O)cc3c(c12)OC1(N2CCCCC2)C(=O)NCCCC31 (centres undefined),96.8% (active)
17,COc1cc(OC)cc(-c2nc3nc(C)c(CCC(=O)NCc4ccco4)c(C)n3n2)c1,1.84% (inactive)
18,CC(=O)/C(C)=N/O,5.45% (inactive)
19,CC1CCN(Cc2nc3c(c(=O)n(C)c(=O)n3C)n2Cc2cccc3ccccc23)CC1,-1.11% (inactive)
20,COc1ccccc1NC1=NC(c2ccc(Cl)cc2)N=C(N)N1 (centres undefined),1.36% (inactive)

row,SMILES,inhibition
1,CC(C)C1C2=C(CC(C)(C)CC2=O)ON1c1ccccc1 (centres undefined),-1.36% (inactive)
2,CCOc1cccc(/C(O)=C2/C(=O)C(=O)N(CCOC)C2c2ccncc2)c1 (centres undefined),2.34% (inactive)
3,O=C(NCc1cn2ccsc2n1)Nc1cccc(Cl)c1,-4.35% (inactive)
4,O=C(O)C1CCCN(CCC=C(c2ccccc2)c2ccccc2)C1 (centres undefined),0.96% (inactive)
5,NC(=O)C1=CN(C2OC(COP(=O)(O)OP(=O)(O)OC[C@H]3O[C@@H](n4cnc5c(N)ncnc54)C(OP(=O)(O)O)[C@H]3O)C(O)C2O)C=CC1 (some centres undefined),-0.66% (inactive)
6,CCOc1cc(CO)ccc1OCC(=O)N1CCCCC1,1.83% (inactive)
7,CC(C)Cn1c(N)c(C(=O)NCc2cccs2)c2nc3ccccc3nc21,-3.05% (inactive)
8,O=C(CN(c1ccc2c(c1)OCCO2)S(=O)(=O)c1ccccc1)Nc1ccc2c(c1)OCO2,31.2% (inactive)
9,COc1cc(N=C2C=CC(=O)C=C2)c2ncccc2c1,3.25% (inactive)
10,COc1ccc(C(=O)NCc2cn3ccccc3n2)cc1,2.11% (inactive)
11,CCOC(=O)C1=C(CC)Nc2ccccc2N=C1NC(=O)c1cccc(S(=O)(=O)N2CCCC2)c1,-3.82% (inactive)
12,CNc1ncnc2c1ncn2[C@@H]1O[C@H](CO)[C@H](O)C1O (some centres undefined),-3.44% (inactive)
13,O=C(CCC(=O)OCC(F)(F)C(F)F)NCc1ccccc1,-3.91% (inactive)
14,COc1cc2c(cc1OC)C(c1ccncc1)CC(=O)N2 (centres undefined),-0.47% (inactive)
15,CN(c1ccc(C(=O)NCCC2=CCCCC2)cc1)S(C)(=O)=O,-2.17% (inactive)
16,COc1cccc(CN2C(=O)CCC2(C)C(=O)NC2CCCCCC2)c1 (centres undefined),-0.1% (inactive)
17,Cc1ccc(C(=O)O)cc1S(=O)(=O)NCC1CCCO1 (centres undefined),77.4% (active)
18,COc1ccccc1OCCOc1ccc(/C=N/n2cnnc2)cc1,-1.96% (inactive)
19,Cc1ccc2[nH]c3c(c2c1)CN(C(=O)CN1CCN(c2ccccc2)CC1)CC3,92.3% (active)

# Source: PubChem BioAssay AID429 (Emory University Molecular Libraries Screening Center, 2006)
